The panel holds about 79,000 compounds, 15% with a hit somewhere; the sample as a whole holds those more often. Calls of active or inactive are those of the source. Cut-off read from the data, not from the text of the source: active = growth inhibition above about 70%; inactive = the rest.
Key:
[1] = NCI Yeast Anticancer Drug Screen. Data for the rad52 strain (AID 147);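 note: 0% = growth of vehicle-treated control cultures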; settings: S. cerevisiae rad52 mutant growth inhibition, hits give high values
How it was run: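 Yeast strain carrying a DNA damage repair alteration was exposed to test compounds. Growth inhibition was measured relative to vehicle-treated controls.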

[2] = NCI Yeast Anticancer Drug Screen. Data for the wt1 strain (AID 149);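 note: 0% = growth of vehicle-treated wt1 cultures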; settings: S. cerevisiae wt1 strain (SPY 50644) growth inhibition, hits give high values
How it was run: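 Each compound is tested on wt1 yeast and the loss of growth versus vehicle gives the inhibition value.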

[3] = NCI Yeast Anticancer Drug Screen. Data for the rad50EPP+ strain (AID 151);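 note: 0% = growth of vehicle-treated control cultures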; settings: S. cerevisiae rad50 mutant strain, hits give high values
How it was run: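 Yeast strain carrying rad50 alteration (rad50EPP+) exposed to compounds; growth inhibition measured relative to vehicle-treated controls.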

[4] = NCI Yeast Anticancer Drug Screen. Data for the mgt1 strain (AID 153); settings: S. cerevisiae mgt1 mutant growth inhibition, hits give high values
How it was run: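 Yeast mgt1 strain (DNA repair/cell-cycle alteration panel) exposed to compounds; growth inhibition measured relative to vehicle-treated controls.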

[5] = NCI Yeast Anticancer Drug Screen. Data for the rad50 strain (AID 155);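 note: 0% = growth of vehicle-only cultures of the same strain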; settings: S. cerevisiae rad50 strain growth inhibition, hits give high values
How it was run: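 Vehicle-treated cultures provide the reference for the growth inhibition reported for compound-exposed, repair-deficient yeast.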

[6] = NCI Yeast Anticancer Drug Screen. Data for the mec2-1 strain (AID 157); settings: S. cerevisiae mec2-1 strain, hits give high values
How it was run: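 mec2-1 yeast strain, carrying an alteration in DNA damage repair or cell cycle control, was exposed to compounds; growth inhibition was measured relative to vehicle-treated controls.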

[7] = NCI Yeast Anticancer Drug Screen. Data for the rad14 strain (AID 159);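 note: 0% = growth of vehicle-treated control cultures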; settings: S. cerevisiae rad14 strain growth inhibition, hits give high values
How it was run: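 Inhibition of growth is reported for a repair-deficient yeast mutant following compound treatment, calculated relative to cultures that received vehicle.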

[8] = NCI Yeast Anticancer Drug Screen. Data for the sgs1 mgt1 strain (AID 161);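 note: 0% = growth of cultures given vehicle only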; settings: S. cerevisiae sgs1 mgt1 strain, hits give high values
How it was run: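 This yeast growth screen uses a strain with defined DNA-repair lesions; compound-treated growth is compared with vehicle-treated growth.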

[9] = NCI Yeast Anticancer Drug Screen. Data for the CLN2oe strain (AID 163);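 note: 0% = growth of vehicle-only control cultures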; settings: S. cerevisiae CLN2oe strain, hits give high values
How it was run: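 Yeast cells carrying a defined cell-cycle control alteration were exposed to test compounds. Growth inhibition was scored against vehicle-treated control cultures.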

[10] = NCI Yeast Anticancer Drug Screen. Data for the cln2 rad14 strain (AID 165);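 note: 0% = growth equal to vehicle treated cultures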; settings: S. cerevisiae cln2 rad14 strain, hits give high values
How it was run: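 Yeast carrying cln2 and rad14 alterations (cell cycle control and DNA damage repair) were exposed to compounds. Growth inhibition was measured against vehicle-treated controls.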

[11] = NCI Yeast Anticancer Drug Screen. Data for the bub3 strain (AID 167); settings: S. cerevisiae bub3 mutant strain, hits give high values
How it was run: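 Mutant yeast screening strain plus compound; vehicle-treated cultures serve as the 0% inhibition reference.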

[12] = NCI Yeast Anticancer Drug Screen. Data for the wt2 strain (AID 169); settings: S. cerevisiae wt2 strain growth inhibition, hits give high values
How it was run: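 Yeast cells were exposed to test compounds, and growth inhibition was measured relative to vehicle-treated controls.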

[13] = NCI Yeast Anticancer Drug Screen. Data for the mlh1 strain (AID 171);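 note: 0% = growth of vehicle-treated control cultures of the same strain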; settings: S. cerevisiae mlh1 strain growth inhibition, hits give high values
How it was run: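 Yeast carrying a defined genetic alteration in DNA damage repair or cell cycle control were exposed to test compounds. Growth inhibition was measured relative to vehicle-treated controls.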

[14] = NCI Yeast Anticancer Drug Screen. Data for the sgs1 strain (AID 173);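 note: 0% = growth of vehicle-only control cultures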; settings: S. cerevisiae sgs1 mutant, hits give high values
How it was run: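 Yeast mutant strains carrying defined defects in DNA damage repair or cell cycle control were exposed to test compounds. Growth inhibition was scored against vehicle-treated controls.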

[15] = NCI Yeast Anticancer Drug Screen. Data for the mlh1 rad18 strain (AID 175); settings: S. cerevisiae mlh1 rad18 strain growth inhibition, hits give high values
How it was run: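 Growth inhibition of the yeast strain was measured after compound exposure and expressed relative to vehicle-treated controls. The strain carries defined defects in DNA damage repair.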

[16] = NCI Yeast Anticancer Drug Screen. Data for the rad18 strain (AID 177); settings: S. cerevisiae rad18 mutant growth inhibition, hits give high values
How it was run: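 Yeast carrying a defined DNA damage repair alteration were exposed to compounds. Growth inhibition was expressed relative to vehicle-treated controls.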

[17] = at 5.0 µM (retest, dose inferred, filed as 0.5)
[18] = at 50.0 µM (retest, dose inferred, filed as 5.0)

Measured: growth inhibition

O=C1c2ccccc2C(=O)c2c(NC3CCCCC3)ccc(Nc3ccc(S(=O)(=O)O)cc3)c21
active: [3]; at 33.0 µM 80% | [4]; at 33.0 µM 81% | [5]; at 50.0 µM 79.2% | [6]; at 50.0 µM 77% | [7]; at 100.0 µM 71% | [8]; [18] 85% | [8]; at 50.0 µM 77.2% | [11]; at 50.0 µM 70.3% | [12]; at 33.0 µM 80% | [13]; at 100.0 µM 71% | [14]; at 33.0 µM 79% | [14]; at 100.0 µM 72% | [15]; [18] 72% | [15]; at 50.0 µM 82.9%
inactive: [1]; at 1.2 µM -5% | [1]; at 3.7 µM -5% | [1]; at 11.0 µM -5% | [1]; at 33.0 µM 37% | [1]; at 100.0 µM 49% | [2]; at 1.2 µM -1% | [2]; at 3.7 µM -5% | [2]; at 11.0 µM -7% | [2]; at 33.0 µM 10% | [2]; at 100.0 µM 33% | [3]; at 1.2 µM -2% | [3]; at 3.7 µM 5% | [3]; at 11.0 µM 56% | [3]; at 100.0 µM 63% | [4]; at 1.2 µM -2% | [4]; at 3.7 µM -1% | [4]; at 11.0 µM -2% | [4]; at 100.0 µM 68% | [5]; at 1.2 µM 0% | [5]; at 3.7 µM -2% | [5]; [17] 8% | [5]; at 11.0 µM 9% | [5]; at 33.0 µM 27% | [5]; [18] 62% | [5]; at 100.0 µM 44% | [6]; at 1.2 µM 1% | [6]; at 3.7 µM -5% | [6]; [17] -14% | [6]; at 11.0 µM -5% | [6]; at 33.0 µM 14% | [6]; [18] 59% | [6]; at 100.0 µM 48% | [7]; at 1.2 µM 2% | [7]; at 3.7 µM -4% | [7]; at 11.0 µM 2% | [7]; at 33.0 µM 48% | [8]; [17] -13% | [9]; at 1.2 µM -5% | [9]; at 3.7 µM 4% | [9]; at 11.0 µM -5% | [9]; at 33.0 µM 1% | [9]; at 100.0 µM 18% | [10]; [17] -13% | [10]; [18] -4% | [10]; at 50.0 µM 59% | [11]; at 1.2 µM -2% | [11]; at 3.7 µM -4% | [11]; [17] 6% | [11]; at 11.0 µM 5% | [11]; at 33.0 µM 36% | [11]; [18] 46% | [11]; at 100.0 µM 30% | [12]; at 1.2 µM -3% | [12]; at 3.7 µM -4% | [12]; at 11.0 µM 5% | [12]; at 100.0 µM 62% | [13]; at 1.2 µM -2% | [13]; at 3.7 µM -3% | [13]; at 11.0 µM 5% | [13]; at 33.0 µM 50% | [14]; at 1.2 µM -1% | [14]; at 3.7 µM -2% | [14]; at 11.0 µM 23% | [15]; [17] 5% | [16]; at 1.2 µM -2% | [16]; at 3.7 µM -13% | [16]; at 11.0 µM -1% | [16]; at 33.0 µM 40% | [16]; at 100.0 µM 46%

S=C(Nc1ccc(Cl)c(Cl)c1)SCc1ccc2c(c1)OCO2
inactive: [1]; at 1.2 µM 6% | [1]; at 3.7 µM 54% | [2]; at 1.2 µM 1% | [2]; at 3.7 µM 49% | [3]; at 1.2 µM 27% | [4]; at 1.2 µM -2% | [4]; at 3.7 µM 15% | [5]; at 1.2 µM -4% | [5]; at 3.7 µM 40% | [5]; [17] 52% | [6]; at 1.2 µM -2% | [6]; at 3.7 µM 6% | [7]; at 1.2 µM 4% | [7]; at 3.7 µM 54% | [9]; at 1.2 µM -4% | [9]; at 3.7 µM -13% | [10]; [17] 5% | [11]; at 1.2 µM -7% | [11]; at 3.7 µM 29% | [12]; at 1.2 µM 14% | [13]; at 1.2 µM -6% | [13]; at 3.7 µM 66% | [14]; at 1.2 µM 6% | [14]; at 3.7 µM 38% | [16]; at 1.2 µM -7% | [16]; at 3.7 µM 34%
active: [1]; at 11.0 µM 99% | [1]; at 33.0 µM 99% | [1]; at 100.0 µM 94% | [2]; at 11.0 µM 100% | [2]; at 33.0 µM 99% | [2]; at 100.0 µM 96% | [3]; at 3.7 µM 84% | [3]; at 11.0 µM 99% | [3]; at 33.0 µM 99% | [3]; at 100.0 µM 97% | [4]; at 11.0 µM 99% | [4]; at 33.0 µM 99% | [4]; at 100.0 µM 97% | [5]; at 11.0 µM 99% | [5]; at 33.0 µM 99% | [5]; [18] 97% | [5]; at 50.0 µM 87.3% | [5]; at 100.0 µM 94% | [6]; [17] 78% | [6]; at 11.0 µM 100% | [6]; at 33.0 µM 99% | [6]; [18] 98% | [6]; at 50.0 µM 92.1% | [6]; at 100.0 µM 97% | [7]; at 11.0 µM 100% | [7]; at 33.0 µM 99% | [7]; at 100.0 µM 96% | [8]; [17] 77% | [8]; [18] 98% | [8]; at 50.0 µM 89.6% | [9]; at 11.0 µM 99% | [9]; at 33.0 µM 99% | [9]; at 100.0 µM 93% | [10]; [18] 97% | [10]; at 50.0 µM 87.6% | [11]; [17] 76% | [11]; at 11.0 µM 99% | [11]; at 33.0 µM 99% | [11]; [18] 98% | [11]; at 50.0 µM 88.2% | [11]; at 100.0 µM 96% | [12]; at 3.7 µM 90% | [12]; at 11.0 µM 100% | [12]; at 33.0 µM 100% | [12]; at 100.0 µM 97% | [13]; at 11.0 µM 99% | [13]; at 33.0 µM 99% | [13]; at 100.0 µM 95% | [14]; at 11.0 µM 99% | [14]; at 33.0 µM 99% | [14]; at 100.0 µM 96% | [15]; [17] 90% | [15]; [18] 97% | [15]; at 50.0 µM 88.7% | [16]; at 11.0 µM 99% | [16]; at 33.0 µM 99% | [16]; at 100.0 µM 96%
